Rows were chosen to be rich in hits. Some 2.7% of all compounds tested hit in one or more screens of this group.
12-LOX inh = ALOX12 (human) lipoxygenase inhibition. AID 1671190. Potency, µM (highest dose often 108 µM), inactives show top-dose activity change, negative = inhibition, usual class: inhibitors. P18054. purified 12hLO, xylenol orange hydroperoxide absorbance. 1.1% of 580,000 active; also: potency is read from the fitted curve at half-maximal effect; % is scaled to controls: 0 for no effect and ±100 for the full control effect
Target sequence (P18054 whole entry, looked up): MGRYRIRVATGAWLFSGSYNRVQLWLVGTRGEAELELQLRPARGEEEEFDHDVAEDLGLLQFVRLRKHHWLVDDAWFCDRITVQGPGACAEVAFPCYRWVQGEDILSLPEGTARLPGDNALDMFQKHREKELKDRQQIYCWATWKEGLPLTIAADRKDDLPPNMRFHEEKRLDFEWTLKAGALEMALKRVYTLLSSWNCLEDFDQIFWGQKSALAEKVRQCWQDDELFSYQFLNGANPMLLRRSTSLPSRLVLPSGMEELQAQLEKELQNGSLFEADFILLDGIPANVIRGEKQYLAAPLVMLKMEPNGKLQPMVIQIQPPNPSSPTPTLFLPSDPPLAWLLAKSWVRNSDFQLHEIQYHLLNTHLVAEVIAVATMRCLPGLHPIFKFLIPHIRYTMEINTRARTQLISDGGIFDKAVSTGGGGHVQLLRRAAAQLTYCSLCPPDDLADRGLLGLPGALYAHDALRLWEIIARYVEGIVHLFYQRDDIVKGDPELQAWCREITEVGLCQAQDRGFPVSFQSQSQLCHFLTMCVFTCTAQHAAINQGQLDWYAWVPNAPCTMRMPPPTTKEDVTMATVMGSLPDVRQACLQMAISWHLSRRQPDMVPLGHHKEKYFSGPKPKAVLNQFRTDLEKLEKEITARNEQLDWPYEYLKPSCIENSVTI
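Hydroperoxide product was detected by ferrous iron/xylenol orange as the 573 to 405 nm absorbance ratio. Arachidonic acid at 40 uM (final) was turned over for 30 min at room temperature by 150 nM human 12hLO, pH 7.0 Hepes buffer, after 15 min compound preincubation.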
Nrf2 ARE act = activators of Nrf2 (ARE) signaling. AREc32 ARE-luciferase reporter (MCF7-derived line), luminescence, 24 h. Potency, µM (top dose mostly 46.1 µM), for inactives: top-dose activation, hits mostly activators. 0.31% of 410,000 active; also: potency is read from the fitted curve at half-maximal effect; % of control where 0% means no effect; nearly all actives have a fitted effect of over 65% in size
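For detection, Steady-Glo was added and plates sat 30 min at RT; before that, AREc32_Fluc cells grown overnight in OPTI-MEM/5% FBS had been treated with 23 nL compound for 24 hr at 37 deg C.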
A549 viability = counter-screen for Nrf2 inhibitors: cytotoxicity in A549 cells; A549 ARE-Fluc cells, CellTiter-Fluor viability, 18-24 h; Potency, µM (doses to about 46 µM), for inactives: at the highest dose activity change, negative = cytotoxicity, hits mostly inhibitors; 0.16% of 390,000 active; also: potency is read from the fitted curve at half-maximal effect; % is scaled to controls: 0 for no effect and ±100 for the full control effect
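A549 ARE_Fluc cells in 5% FBS OPTI-MEM were exposed to compounds in concentration-response for 18-24 h at 37 deg C. Viability was read by CellTiter-Fluor fluorescence (Ex 405/Em 525) after 30 min, before the luciferase read.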
Nrf2 block = blocks Nrf2 signaling; A549 ARE-Fluc reporter, luciferase luminescence, 18-24 h; 2.1% of 360,000 active; Potency, µM (titrated, usually from 46 µM), without a hit: top-dose activity change, negative = inhibition, hits mostly inhibitors; also: potency is read from the fitted curve at half-maximal effect; % is scaled to controls: 0 for no effect and ±100 for the full control effect; nearly all actives have a fitted effect of over 60% in size
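A549 ARE_Fluc cells (5000/well, 5% FBS OPTI-MEM) pre-incubated 2 h, then treated with compounds 18-24 h at 37C/5% CO2 in concentration-response. CellTiter-Fluor viability read first; BugLite luciferase luminescence after 15 min at room temperature gives Nrf2 activity.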
LDHA inh = blocks human lactate dehydrogenase A. purified LDHA, NADH/diaphorase-resazurin fluorescence; active compounds read low. AID 1347041. activity change, % (values are at about 110 or 230 µM). P00338. 0.15% of 480,000 active; in the data active = activity change below about -30%; inconclusive = mostly about -25% to -30%;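 also: plate controls were DMSO wells for no effect and wells without enzyme for full effect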
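Human LDH5 (2 nM) was incubated with 0.06 mM NADH and 0.2 mM pyruvate for 5 min at room temperature in Tris pH 7.4. Remaining NADH was coupled through diaphorase/resazurin, and resorufin fluorescence was read at 0 and 20 min.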
ERG-DNA inh = ERG Ets/DNA interaction inhibition; P11308; fluorescence polarization, His-ERG Ets domain / labelled DNA; Potency, µM (titrated, usually from 76.9 µM), inactives show at the highest dose FP activity, negative = inhibition, usual class: inhibitors; 0.028% of 370,000 active; AID 624246; active = well fitted inhibition curve with a large enough effect in the polarisation, with a control signal flat; inconclusive = small, poorly fitted or top-dose-only effect, or effect the other way, or a change in a side signal; inactive = no such curve, though single readings can be large or run the other way; the % refers to the polarisation;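 also: polarization taken with two DNA probes labelled with fluorescein and Texas red; potency is read from the fitted curve at half-maximal effect; % of control where 0% means no effect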
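His-tagged ERG Ets domain (1 uM in the protein solution; 300mM KCl, 50mM Tris-HCl, 1mM EDTA, 1mM DTT, pH 7.5) received compound, then a probe mix of 5 nM fluorescein-DNA and 100nM Texas-615-DNA. Fluorescence polarization was read for both dyes.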
Numbers without * were called inactive; ? = inconclusive; . = no result given; [ ] = remark or other dose. Unless noted, calls follow the shape of the dose curve; as a rule, active = well fitted curve in the direction sought with a large enough effect; inconclusive = small, poorly fitted or top-dose-only effect, or another doubt; inactive = no such curve, though single readings can be large; an effect the other way counts as inactive or inconclusive.

SMILES | 12-LOX inh | Nrf2 ARE act | A549 viability | Nrf2 block | LDHA inh | ERG-DNA inh
COc1cc(-c2csc(C)n2)ccc1O | 0% | 0% | 3% | 28% | 2 | 0%
NCCC/C(=N/O)c1cccs1 | -7% | . | . | . | 5 | .
COC(=O)c1c(NC(=O)c2ccco2)sc(C(=O)N(C)C)c1C | -4% | 13µM* | 0% | 0% | -2 | 3%
CCN(CC)S(=O)(=O)c1cc(NC(=O)COC(=O)c2cc(C)nc3ccccc23)ccc1C | 5% | . | . | . | 8 | .
CN(C(=O)Cc1c[nH]c2ccccc12)C(C(=O)Nc1ccc2c(c1)OCO2)c1ccccc1 (stereo not given) | -23% | 4% | ? | 23µM* | -2 | -3%
COC(=O)/C(=C\c1ccc(OC(F)(F)F)cc1)NC(=O)c1ccccc1 | ? | . | . | . | -4 | .
O=C(/C=C/c1cccs1)c1ccc2ccccc2c1 | 24% | . | . | . | 12 | .
Cn1c(=O)c2c(ncn2CC(=O)N2CC(C(=O)N3CCCCC3)Oc3ccccc32)n(C)c1=O (stereo not given) | 8% | . | . | . | -1 | .
Cc1cc(NC(=O)CS(=O)(=O)c2cn(Cc3cccc(F)c3)c3ccccc23)no1 | -25% | 1% | ? | 23µM* | 3 | -4%
CCC(C)c1ccc(NC(=S)Nc2ccc(N(CC)CC)cc2)cc1 (stereo not given) | ? | . | . | . | 28 | .
COc1ccc(C(=O)N2CCN(C3CCCCC3)CC2)cc1OC | 0.63µM* | 0% | 3% | -14% | -23 | 20%
CC(C)NC(=O)c1ccccc1Br | -1% | . | . | . | 2 | .
O=C(NC(=S)NC1CCCc2ccccc21)c1ccc(F)cc1 (stereo not given) | 18µM* | 0% | 0% | 1% | 1 | 4%
CC1CN(S(=O)(=O)c2cc(C(=O)N(CCc3ccccc3)Cc3ccccc3)ccc2Cl)CC(C)O1 (stereo not given) | 13% | 0% | -12% | 7.3µM* | -3 | 10%
CCc1nnc(NS(=O)(=O)c2ccc(NC(=S)NC(=O)/C=C/c3ccc(F)cc3)cc2)s1 | 10µM* | 3% | -5% | 0% | -19 | 8%
Cc1ccc(C)c(S(=O)(=O)Nc2cccc3cccnc23)c1 | 29% | . | . | . | 10 | .
O=C(Nc1nc(-c2ccccn2)cs1)c1ccc([N+](=O)[O-])o1 | ? | 11µM* | -6% | 5% | 2 | -1%
Cc1cccc(NC(=O)CSc2ncc3c(n2)-c2cc(C)ccc2N(C)S3(=O)=O)c1 | -26% | . | . | . | -1 | .
CC(C)(C)C(=O)NCCCc1nc2ccccc2n1CCCOc1ccc(Cl)cc1 | 6% | 2% | ? | 23µM* | 0 | 2%
NC(=S)N/N=C1\CC(c2ccc3c(c2)OCCCO3)Oc2ccc(F)cc21 (stereo not given) | 6.3µM* | 5% | -3% | -15% | -6 | -2%
Cc1cc(C)cc(-c2nc(-c3ccncc3)no2)c1 | 24%[57.4 µM] | 0% | 1% | ? | -3 | -1%
Fc1cccc(CCN2C(=S)NC[C@@H]2CC2CCCCC2)c1 | 40µM* | 3% | 0% | -25% | -6 | -15%
Nc1nc(=S)c2ncn(C3CCCCC3)c2[nH]1 | 50µM* | 0% | 1% | 1% | -2 | -5%
COc1ccnc(Oc2cccc(C(F)(F)F)c2)c1C(=O)N/C=N/OCc1ccccc1F | 1% | 2% | -14% | 21µM* | 2 | 3%
CC(C)C(NC(=O)c1ccc(F)cc1)C(=O)NN (stereo not given) | -22% | . | . | . | -5 | .
SMILES | 12-LOX inh | Nrf2 ARE act | A549 viability | Nrf2 block | LDHA inh | ERG-DNA inh
COc1cc(NC(=S)Nc2ccccn2)c(OC)cc1Cl | ? | 4µM* | 1% | -13% | 2 | 6%
Clc1nc(-c2ccccc2)cc(-c2ccccc2)n1 | 1% | 8.9µM* | 2% | 11% | -1 | -3%
CCCCCCC[N+](CC)(CC)CCCCc1ccc(Cl)cc1 | 22% | -1% | -7% | 16µM* | 1 | -49%
Cc1ccc(S(=O)(=O)/N=C2\C=C(NS(=O)(=O)c3ccccc3)C(=O)c3ccccc32)cc1 | ? | 3% | -3% | 0% | 39 | -3%
COc1ccccc1-c1n[nH]c(=S)n1N | 14µM* | 0% | -4% | 6% | -9 | -12%
CCCC(C)NC(=O)Nc1cc(C(=O)NC2CC2)ccc1C (stereo not given) | 12% | . | . | . | -34* | .
COc1ccc2c(c1)c(CC(=O)Nc1ccc(C(C)=O)cc1)c(C)n2C(=O)c1ccc(Cl)cc1 | 4% | 6% | ? | 23µM* | -12 | -2%
CC(C)CNC(=O)c1cc2cc(N(C)S(=O)(=O)c3ccc(Cl)cc3)ccc2s1 | 6% | . | . | . | 3 | .
O=C1/C(=C/c2cccs2)Oc2cc(O)ccc21 | ? | . | . | . | -5 | .
O=C(CCCCl)NC1=NN(c2ccccc2)C(=O)C1 | -7% | 4% | 23% | 3% | 9 | .
COC(=O)c1ccc(NS(=O)(=O)c2ccc3c(c2)n(C)c(=O)n3C)cc1 | -1% | 2% | -1% | -25% | -11 | -10%
COc1ccc(Cc2n[nH]c(=S)n2CC(C)C)cc1 | 14µM* | . | . | . | 2 | .
COc1cc2nc(CN3CCN(S(=O)(=O)c4ccc(Cl)cc4)CC3)[nH]c(=O)c2cc1OC | -9% | 1% | -9% | 23µM* | -2 | -11%
O=C(CCS(=O)(=O)c1ccc(Cl)cc1)Nc1nc(-c2cccnc2)cs1 | -16% | 3% | 1% | 5% | -4 | 9%
Cc1csc(N2N=C(c3ccccc3)CC2c2ccc(Cl)cc2)n1 (stereo not given) | ? | . | . | . | -14 | .
CCCc1c(C(=O)N/N=C(\C)c2ccccc2O)nnn1-c1nonc1N | ? | -1% | . | . | -15 | .
N#Cc1ccc(/C=N/Nc2ccccc2C(F)(F)F)cc1 | 10µM* | . | . | . | 0 | .
O=C(/C=C/Nc1ccccc1O)c1ccco1 | -15% | 11µM* | -10% | 4% | -3 | 4%
COc1ccc2cc(CN(Cc3cccnc3)S(=O)(=O)c3ccccc3)c(=O)[nH]c2c1 | 45µM* | 2% | -6% | -12% | 1 | -5%
C[C@@H]1C[C@@H]2OC(=O)[C@]3(C)[C@H]2[C@@H](OC3(C)O)[C@]2(C)C(=O)C=C[C@H]12 (stereo not given in full) | 3% | 14µM* | -3% | -19% | 3 | 4%
Cc1ccc(-c2cc(C(=O)O)c3ccc(C)c(C)c3n2)s1 | -8% | . | . | . | 7 | .
NC(N)=NC(N)=Nc1ccc(Br)cc1 | 4% | . | . | . | 1 | .
FC(F)(F)c1ccccc1Cc1c(-c2cccc(Br)c2)nc2c3ccccc3ccn12 | 0% | 13µM* | . | . | -8 | .
COc1ccc(CNc2ncc(-c3ccccc3)n2C)c2ccccc12 | 10µM* | 1% | -14% | ? | -7 | 9%
Cc1cc(=O)oc2cc(OCC(=O)NCCC#N)c(Cl)cc12 | ? | . | . | . | 7 | .
